Bioassay records deposited in PubChem BioAssay by National Center for Advancing Translational Sciences (NCATS).
Shown are actives, neighbours in structure and some others; about 18% of the full set was active somewhere.
TDP1 cell CPT – growth inhibition of DT40 Tdp1-/-;hTDP1 cells with camptothecin (screen for TDP1 inhibitors); chicken DT40 Tdp1-/-;hTDP1 cells + 20 nM CPT, ATP luminescence, 48 h; Potency, µM (highest dose often 46.2 µM), without a hit: at the top dose activity change, negative = growth inhibition, hits mostly inhibitors; 12% of 420,000 active; AID 686979; note: nearly all actives have a fitted effect of over 55% in size
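Chicken DT40 Tdp1-/- cells complemented with human TDP1, 400 cells/well, exposed to compounds plus 20 nM camptothecin for at least 48 h at 37 C; viability read as ATP content by CellTiter-Glo luminescence.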
GCN5L2 inh – blocks human GCN5L2 histone acetyltransferase | 0.21% of 390,000 active | GCN5L2 HAT assay, ThioGlo1 CoA-SH fluorescence | Potency, µM (highest dose often 58.9 µM), without a hit: top-dose activity change, negative = inhibition, usual class: inhibitors | Q92830 | AID 504327
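Enzyme at 20nM final was mixed with library compounds for 15 min at room temperature. Peptide H3(1-25) at 75uM, acetyl-CoA at 70uM and ThioGlo1 at 50uM were then added. Plates were read immediately and after 20 min (Ex340nm/Em540nm).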
TDP1 inh – blocks human tyrosyl-DNA phosphodiesterase 1; AID 485290; Potency, µM (doses to about 130 µM), for the others: at the highest dose activity change, negative = inhibition, actives largely listed as inhibitors; Q9NUW8; recombinant TDP1, AlphaScreen DNA substrate cleavage; 0.28% of 350,000 active; note: nearly all actives have a fitted effect of over 40% in size
Target sequence (Q9NUW8 whole entry, looked up): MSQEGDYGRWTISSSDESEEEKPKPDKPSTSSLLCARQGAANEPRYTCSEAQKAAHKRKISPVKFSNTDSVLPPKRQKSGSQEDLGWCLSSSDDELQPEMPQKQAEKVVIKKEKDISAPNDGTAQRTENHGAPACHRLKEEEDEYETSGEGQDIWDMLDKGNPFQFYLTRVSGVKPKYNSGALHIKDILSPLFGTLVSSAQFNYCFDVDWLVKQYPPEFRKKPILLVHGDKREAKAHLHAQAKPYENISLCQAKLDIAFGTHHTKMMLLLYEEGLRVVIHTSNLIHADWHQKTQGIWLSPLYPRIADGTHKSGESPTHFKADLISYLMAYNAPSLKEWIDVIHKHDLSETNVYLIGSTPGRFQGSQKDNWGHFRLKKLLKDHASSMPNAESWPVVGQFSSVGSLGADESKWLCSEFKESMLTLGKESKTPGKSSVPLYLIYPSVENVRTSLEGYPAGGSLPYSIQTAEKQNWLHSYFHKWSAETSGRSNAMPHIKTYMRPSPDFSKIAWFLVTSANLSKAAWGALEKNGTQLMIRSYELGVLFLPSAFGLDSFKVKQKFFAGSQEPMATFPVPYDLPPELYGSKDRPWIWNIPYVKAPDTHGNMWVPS
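Enzyme-compound mixtures sat 15 min at room temperature, followed by a 5 min reaction with 15 nM final substrate and 10 min with AlphaScreen beads. Recombinant human Tdp1 was used at 1 nM final.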
DT40 TDP1 no CPT – qHTS for Inhibitors of human tyrosyl-DNA phosphodiesterase 1 (TDP1): qHTS in cells in absence of CPT. DT40 Tdp1-/- hTDP1 cells, no CPT, ATP luminescence, 48 h. 15% of 420,000 active. AID 686978, 2013. Potency, µM (series often up to 46.2 µM), inactives show at the top dose activity change, negative = growth inhibition, hits mostly inhibitors; note: nearly all actives have a fitted effect of over 55% in size
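DT40 Tdp1-/-;hTDP1 cells, no CPT (DMSO vehicle only), 400 cells/well; compounds pin-transferred; ≥48 hr, 37 °C; CellTiter-Glo 30 min RT dark, luminescence read.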
VDR inhibitor – vitamin D3 receptor (human) inhibition; VDR-SRC2-3 peptide fluorescence polarization, 2 h; AID 504847; Potency, µM, without a hit: max response, negative = inhibition, usual class: inhibitors; 0.93% of 400,000 active
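Fluorescence polarization assay of small-molecule disruption of VDR binding to coregulator peptide SRC2-3. Compounds and controls pin-transferred, then read after 2 h incubation at ambient room temperature.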
PLK1 PBD inh – PLK1 (human) polo-box domain binding inhibition. AID 720504. Potency, µM, without a hit: max response, negative = inhibition, hits mostly inhibitors. 2.8% of 360,000 active. Plk1 PBD binding of FITC phosphopeptide, fluorescence polarization. P53350; note: series mostly up to about 57 µM; nearly all actives have a fitted effect of over 65% in size
Numbers without * were called inactive; ? = inconclusive; · = no result shown; [ ] = another dose, or the depositor's remark. Calls come from the whole dose curve; as a rule, active = well fitted curve in the direction sought with a large enough effect; inconclusive = small, poorly fitted or top-dose-only effect, or another doubt; inactive = no such curve, though single readings can be large; an effect the other way counts as inactive or inconclusive. % is set by controls: 0 for no effect and ±100 for the full control effect; potency is the fitted concentration of half-maximal effect.

SMILES	TDP1 cell CPT	GCN5L2 inh	TDP1 inh	DT40 TDP1 no CPT	VDR inhibitor	PLK1 PBD inh
Oc1oc(-c2ccccc2)nc1C=Nc1ccccc1	-10%	-18%	0%	-13%	-4%	-13%
CCc1noc(C)c1C(=O)Nc1ccc(C)c(S(=O)(=O)N2CCCCCC2)c1	16µM*	-4%	·	?	-19%	-8%
CC(=O)Nc1cccc(C(=O)N/N=C/c2c[nH]c3ccccc23)c1	9%	-3%	·	-12%	-20%	1%
C#CCOCCOCCOCCNc1nc(N2CCN(C(=O)[C@H]([C@@H](C)CC)n3cc([C@@H](N)CC(C)C)nn3)CC2)nc(N2CCN(C(=O)[C@H]([C@@H](C)CC)n3cc([C@@H](N)CC(C)C)nn3)CC2)n1	15µM*	-2%	4%	?	-4%	-17%
CCOC(=O)c1ccccc1NC(=O)COC(=O)c1cc([N+](=O)[O-])ccc1N1CCOCC1	?	-25%	-1%	6.5µM*	?	?
CC(=O)Nc1ccc(NC(=O)CSc2ccc([N+](=O)[O-])cn2)cc1	0%	10%	1%	-10%	12%	-16%
CN(Cc1ccccc1)c1ncnc2c1nnn2C	-16%	-8%	0%	-14%	5%	·
COc1ccc(NC(=O)c2ccc(S(=O)(=O)N(C)c3ccccc3)cc2)cc1S(=O)(=O)N1CCOCC1	23µM*	·	·	15µM*	·	2%
Brc1cccc(-c2nc3c4ccccc4ccn3c2Cc2ccsc2)c1	26µM*	·	·	?	·	1%
Cc1c(C(=O)NCc2ccc(Cl)c(Cl)c2)sc(=O)n1Cc1ccc(C(=O)N(C)C)cc1	15µM*	·	·	10µM*	·	1%
Cc1nc(C(F)(F)F)ccc1C(=O)N1CCC1(C)C(=O)NS(C)(=O)=O (stereo not drawn)	0%	·	·	-2%	·	-2%
CCCCC(=O)N(C)c1c(CC)nc2c(OCC(=O)c3ccc(F)cc3)cccn12	?	·	·	?	·	-12%
CN1CCN(CCOCCOc2ccc(Br)cc2Cl)CC1	?	-1%	·	?	18%	4%
COC(=O)Cc1nnc(SCC(=O)Nc2ccccc2)c2ccccc12	18µM*	?	2%	23µM*	79µM*	-1%
COc1ccc(N2CCN(C(=O)CCC(=O)c3cc(C)sc3C)CC2)cc1	?	3%	8%	16µM*	-6%	2%
CCOc1ccc(S(=O)(=O)N2CCCC(C(=O)N3CCOCC3)C2)cc1Cl (stereo not drawn)	?	2%	5%	?	-13%	4%
CCOc1ccc(CN2CCN(c3ncnc4scc(-c5ccccc5)c34)CC2)cc1	?	-1%	·	8.2µM*	3%	4%
CCCc1nc2ccc(Cl)cn2c1Cc1ccsc1	21µM*	·	·	13µM*	·	-8%
COc1cc([N+](=O)[O-])ccc1NC(=O)NCCCN1CCCC1=O	-14%	-3%	5%[56.1 µM]	9%	-10%	-11%
Cc1ccc(C)c(N2CCN(C(=O)c3ccc(Nc4nc5ccccc5n5nnnc45)cc3)CC2)c1	2%	4%	8%	-11%	0%	·
O=C(c1cnccn1)N1CCC2(CCN(Cc3ccncc3)CC2)CC1	6%	3%	·	?	1%	·
COc1ccc(OC)c(NC(=O)c2ccc(-c3cccs3)cc2)c1	-1%	-8%	1%	?	-13%	-3%
O=C(NC(=S)N1CCN(Cc2ccc3c(c2)OCO3)CC1)c1cccc(Br)c1	16µM*	-3%	8%	15µM*	-30%	2%
Cc1ccc(C)c(Cn2cnc3ccccc3c2=O)c1	-2%	0%	5%	?	14%	·
COC(=O)c1c2c(nc3ccccc13)CCC2	-20%	-1%	5%	?	6%	-1%
SMILES	TDP1 cell CPT	GCN5L2 inh	TDP1 inh	DT40 TDP1 no CPT	VDR inhibitor	PLK1 PBD inh
O=C(NCC(c1cccnc1)N1CCc2ccccc21)c1ccc(F)cc1 (stereo not drawn)	23µM*	-14%	3%	18µM*	11%	·
CCCCOc1ccc(C(=O)N2CCN(c3ccc(N4CCOCC4)nn3)CC2)cc1	23µM*	-18%	10%	?	4%	0%
CCCCC/C=C/C1=CC(=O)C[C@H](c2ccc3c(c2)OCO3)C1	-29%	-19%	-8%	-22%	-9%	2%
COc1ccc(C(=O)N2CCN(Cc3cn[nH]c3-c3ccc(OC)cc3F)CC2)cc1	-9%	-5%	·	?	-2%	0%
COc1cc(-c2nc(CN3CCCN(C(=O)c4ccco4)CC3)c(C)o2)ccc1F	?	-1%	3%	?	-12%	30µM*
COc1ccc(N2CCc3c(C)nc4c(OC)cccc4c32)cc1	4.6µM*	-30%	5%	2.9µM*	12%	-2%
CC[C@]1(c2ccccc2)C(=O)N(C(=O)OC)N1C(=O)OC	21µM*	-2%	·	16µM*	?	11µM*
CCN(C(=O)CSc1n[nH]c(N)n1)C1CCCCC1	-29%	1%	0%	23%	11%	-16%
COCCCN(C(=S)Nc1ccc(C)cc1Cl)C(C)c1ccncc1 (stereo not drawn)	-5%	34%	-1%	?	11%	-5%
O=C(Nc1cccc2nsnc12)c1cc2c(cc1Cl)Sc1nccn1S2(=O)=O	23µM*	·	·	?	?	?
COC(=O)CCNC(=O)CCc1ccc(S(=O)(=O)N2CCCCCC2)cc1	-18%	-5%	0%[56.1 µM]	-3%	2%	-3%
COc1ccc2cc(/C=N/NC(=O)CN(c3ccccc3C)S(=O)(=O)c3ccccc3)c(Cl)nc2c1	2.9µM*	3%	6%	6.5µM*	0%	2%
O=C(OCc1cc(=O)n2nc(C3CC3)sc2n1)c1cccc(NC(=O)c2ccccc2Cl)c1	21µM*	-1%	4%	21µM*	-2%	·
Cc1ccccc1C(=O)N1N=C(c2cccc(NS(C)(=O)=O)c2)CC1c1cccs1 (stereo not drawn)	-27%	-16%	·	-24%	2%	-10%
CC1CCCN(C(=O)N2c3ccccc3Sc3ccccc32)C1 (stereo not drawn)	?	-1%	2%	13µM*	9%	1%
